# CD40 NFkB inh = CD40 pathway inhibition in BL2 cells | BL2 NF-kB luciferase reporter, CD40L-induced, 4 h | inhibition, % at 10 µM | actives 0.94% (n = 83,000) | AID 1053188;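 active = mean inhibition of at least 50% with a set share of replicates also reaching that level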;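 also: 0% = neutral control wells and 100% = IKK inhibitor VII at 50 µM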
# * hit, by the source's call; + = active, no number; [ ] = remark or other dose. Only a selection was taken, and hits are over-represented in it overall.
SMILES,CD40 NFkB inh
O=C(CC(=O)c1ccccc1)c1ccccc1,-74
COC(=O)Nc1nc2ccc(Br)cc2s1,-9
C[C@@H]1CCn2cc(nn2)COC[C@H](Cc2ccccc2)NC1=O,0[25 µM]
CCC(=O)N1CC(=O)N2[C@@H](CO)[C@@H](c3ccc(-c4ccc(C#N)cc4)cc3)[C@@H]2C1,2[25 µM]
Cc1noc(C)c1CSCC(=O)N(C)CC(=O)Nc1ccc(Cl)c(Cl)c1,-3
N#Cc1cccc(-c2ccc([C@@H]3[C@H](CO)N4CCCCN(C(=O)Nc5cccc(F)c5)C[C@@H]34)cc2)c1,92*[25 µM]
COCc1cc(CN2CCCC2)c(O)c2ncccc12,10
O=S(=O)(/C(=C\c1ccc(C(F)(F)F)cc1)c1nc2ccccc2[nH]1)c1ccccc1,60*
O=c1[nH]c(CSc2ccccn2)nc2ccccc12,-21
O=C(Nc1ccc2[nH]ccc2c1)c1cccs1,-56
Cc1noc(C)c1S(=O)(=O)N(C)C[C@H]1OCc2ccccc2-c2c(n(C)c3ccccc23)C(=O)N([C@@H](C)CO)C[C@@H]1C,32[25 µM]
O=C(C1CCCC1)N1CC(=O)N2[C@@H](CO)[C@H](c3ccc(C#Cc4cccc(F)c4)cc3)[C@@H]2C1,3
Cn1c(=O)c(C(=O)c2ccccc2)c(O)c2ccccc21,6
C[C@@H]1C/C=C/C[C@H](c2ccc3c(c2)OCO3)NC(=O)[C@@H](C)N(C)C(=O)c2ccccc2O1,9
COc1cc(C=CC(=O)c2cc(OC)c(OC)c(OC)c2)cc(OC)c1OC,65*
CNC[C@@H]1Oc2ccc(NS(C)(=O)=O)cc2C(=O)N(C)C[C@@H]1C,5
COc1ccccc1CNC(=O)C[C@H]1C[C@@H]2c3cc(NC(=O)Nc4ccccc4F)ccc3O[C@@H]2[C@@H](CO)O1,-2[25 µM]
COCC(=O)N1[C@H](CO)[C@@H](c2ccc(C3=CCCCC3)cc2)[C@@H]1C#N,-17
CC(C)NC(=O)Nc1ccc2c(c1)C(=O)N(C)C[C@@H](C)[C@H](CN(C)C)O2,-2
CCN(CC)c1c([N+](=O)[O-])ncn1C,4
O=C(C1CCCC1)N1CC2(C1)[C@@H](c1ccccc1)[C@H](CO)N2Cc1ccc(Cl)cc1,15[25 µM]
CC(C)(C)n1ncc2c(=O)n(CC(=O)c3ccccc3)cnc21,-82
C[C@@H]1CN([C@H](C)CO)C(=O)c2c(c3ccccc3n2C)-c2ccccc2CO[C@@H]1CN(C)S(=O)(=O)c1ccccc1,8
Cc1ccccc1S(=O)(=O)N(C)C[C@H]1OCc2ccccc2-c2c(n(C)c3ccccc23)C(=O)N([C@@H](C)CO)C[C@H]1C,-13
N#C[C@H]1[C@H](c2ccc(C#Cc3ccccc3F)cc2)[C@H](CO)N1C(=O)C1CC1,63*[25 µM]
SMILES,CD40 NFkB inh
COc1cccc(CC(=O)n2nc(N)c3cc4ccc(OC)cc4nc32)c1,4
C[C@@H]1CN([C@@H](C)CO)C(=O)CCCn2nncc2CO[C@@H]1CN(C)Cc1cccnc1,10[25 µM]
COc1ccc(S(=O)(=O)NCC(=O)N(CC(=O)NC(C)(C)C)Cc2cccs2)cc1,6
CN1c2ccc(-c3ccc(F)cc3)cc2[C@H]2[C@H](CCN2S(=O)(=O)c2cccc(F)c2)[C@@H]1CO,14[25 µM]
N#C[C@H]1[C@H](c2ccc(C#Cc3ccc(F)cc3)cc2)[C@@H](CO)N1C(=O)C1CCC1,54*[25 µM]
C[C@H](CO)N1C[C@H](C)[C@H](CN(C)C(=O)Nc2ccnc(N3CCOCC3)c2)OCc2cn(nn2)CCCC1=O,4[25 µM]
Cc1ccc(NCC(=O)N/N=C/c2ccncc2)cc1,5
O=C1CC(c2cccs2)Sc2nc3ccccc3n21 (stereo unspecified),-108
CN1c2ccc(Br)cc2[C@H]2[C@H](CCN2C(=O)C2CCCC2)[C@H]1CO,9
O=C(Cc1ccncc1)Nc1ccc2c(c1)[C@@H]1C[C@@H](CC(=O)NC3CCCC3)O[C@H](CO)[C@@H]1O2,15
N#C[C@H]1N[C@@H](CO)[C@@H]1c1ccc(C#Cc2ccccc2F)cc1,+[25 µM]
O=C1CCCCC1Sc1nnc(-c2ccc3c(c2)OCO3)o1 (stereo unspecified),95*
CCSc1nc2ccc(C)cc2cc1C#N,-10
Clc1ccc(C[n+]2cc(-c3ccccc3)n3c2CCCCC3)c(Cl)c1,65*
C[C@@H]1CN(C)C(=O)c2cc(N(C)C)ccc2O[C@@H]1CN(C)S(C)(=O)=O,8
Cc1c(C(=O)N2CCCC(C(F)(F)F)C2)oc2ccccc12 (stereo unspecified),-22
Cc1[nH]c2ccccc2c1CC#N,-1
N#C[C@H]1[C@H](c2ccccc2-c2ccccc2)[C@H](CO)N1C(=O)NC1CCCC1,27[25 µM]
C/C=C/c1ccc([C@@H]2[C@@H](CO)N(C(C)=O)[C@H]2CNC(=O)CC2CC2)cc1,-6
CNC[C@H]1Oc2ccc(NS(C)(=O)=O)cc2C(=O)N(C)C[C@H]1C,13
COc1ccc(NC(=O)N(C)C[C@@H]2OCc3ccccc3-c3c(n(C)c4ccccc34)C(=O)N([C@@H](C)CO)C[C@@H]2C)c(OC)c1,1[25 µM]
COC(=O)c1ccc(OC(=O)CCS(=O)(=O)c2ccc(C)cc2)cc1,-3
N#C[C@@H]1N[C@H](CO)[C@@H]1c1ccc(C#Cc2ccccc2F)cc1,-43[25 µM]
COc1ccccc1NC(=O)Nc1ccc2c(c1)OCCO2,-75
O=C(C[C@H]1C[C@@H]2c3cc(NC(=O)C4CCOCC4)ccc3O[C@@H]2[C@H](CO)O1)NCc1ccc(Oc2ccccc2)cc1,-6[25 µM]
SMILES,CD40 NFkB inh
O=C1CSC(c2ccc([N+](=O)[O-])cc2)N1CCN1CCCCC1 (stereo unspecified),12
Cn1nc(-c2ccc(Cl)cc2)nc2c(=O)n(C)c(=O)nc1-2,84*
COc1cccc(S(=O)(=O)N(C)C[C@@H]2OCc3ccccc3-c3c(n(C)c4ccccc34)C(=O)N([C@H](C)CO)C[C@@H]2C)c1,62*[25 µM]
COCCn1c(C)cc(C(=O)COC(=O)c2ccc(-n3nc(C)cc3C)cc2)c1C,8
O=C(C1CCCCC1)N1CC[C@@H]2[C@H]1c1cc(Br)ccc1N[C@@H]2CO,-14
N#C[C@@H]1[C@H](c2ccc(C#Cc3ccccc3F)cc2)[C@H](CO)N1C(=O)C1CCCC1,1
COc1ccc2[nH]c3c(NCCCN4CCCC4=O)ncnc3c2c1,-32
C[C@H]1CN([C@@H](C)CO)C(=O)c2cccc(NS(=O)(=O)c3ccc(F)cc3)c2O[C@@H]1CN(C)S(=O)(=O)c1cccs1,-5[25 µM]
Oc1ccc(CN2CCC(Cc3ccccc3)CC2)c2cccnc12,25
Cc1nc(-c2ccc3c(c2)OCCO3)cs1,-73
C[C@@H]1CN([C@H](C)CO)C(=O)c2c(c3ccccc3n2C)-c2ccccc2CO[C@@H]1CN(C)S(C)(=O)=O,-8
N#C[C@H]1[C@@H](c2ccc(C#Cc3ccccc3F)cc2)[C@H](CO)N1C(=O)C1CC1,30[25 µM]
Cc1ccccc1S(=O)(=O)N1[C@H](C#N)[C@H](c2ccc(C#CC3CCCC3)cc2)[C@@H]1CO,-8
N#C[C@H]1[C@H](c2ccc(C3=CCCCC3)cc2)[C@@H](CO)N1C(=O)c1cccc(F)c1,-17[25 µM]
C[C@H]1CN([C@@H](C)CO)C(=O)c2c(c3ccccc3n2C)-c2ccccc2CO[C@@H]1CN(C)C(=O)Nc1cccc(Cl)c1Cl,46[25 µM]
O=S(=O)(Nc1nc2ccccc2[nH]1)c1ccccc1,10
COc1ccccc1CN(C)C[C@@H]1OCc2ccccc2-c2ccccc2C(=O)N([C@H](C)CO)C[C@@H]1C,-3[25 µM]
CC(NCC(O)COCCC12CC3CC(CC(C3)C1)C2)c1ccccc1 (stereo unspecified),86*
NS(=O)(=O)c1ccc(Sc2nc3ccccc3s2)c([N+](=O)[O-])c1,81*
